Measured values: PubChem BioAssay
Active and inactive are the calls of the source.

Assays:
[1] = system: PRMT1 (protein arginine N-methyltransferase 1); assay: small molecules binding arginine methyltransferase PRMT1 – biochemical, small-molecule microarray, 635 nm fluorescence, primary screen (AID 1088); details: higher = more signal;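 also: binding of Prmt1 protein to compounds spotted on small-molecule microarray slides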
[2] = growth effects on S. cerevisiae YJM789 – YJM789 clinical isolate, OD600, 24 h, basal, primary screen (AID 1089); details: higher = more signal, called active from +8 up or from −8 down;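 also: growth of clinical yeast isolate S. cerevisiae YJM 789 seeded 1000 cells per well; test concentration not given here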
[3] = S. pombe growth modifiers, basal conditions – strain 972, OD600, 24 h, no modulator, primary screen (AID 1090);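 also: basal condition with compound alone and no growth modifier present; test concentration not given here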; details: S. pombe 972 growth, higher = more signal, called active from +8 up or from −8 down
[4] = budding yeast growth modifiers under rapamycin – strain BY4716, OD600, 96 h, primary screen (AID 1091); also: test concentration not given here; details: S. cerevisiae BY4716 + rapamycin, higher = more signal, called active from +8 up or from −8 down
[5] = target: Torsin-1A-interacting protein 2 (Homo sapiens) (UniProt Q8NFQ8); assay: small molecules binding lysate-expressed LULL1 – cell lysate, human LULL1 lysate, 635/667 nm fluorescence, primary screen (AID 1092); details: small-molecule microarray, hLULL1 lysate binding, 635 nm fluorescence; higher = more signal;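 also: probe is lysate of COS7 cells overexpressing human LULL1; score merges per-feature 667 nm fluorescence with signal-to-noise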
Sequence of Torsin-1A-interacting protein 2 (Homo sapiens) (Q8NFQ8 whole entry, looked up): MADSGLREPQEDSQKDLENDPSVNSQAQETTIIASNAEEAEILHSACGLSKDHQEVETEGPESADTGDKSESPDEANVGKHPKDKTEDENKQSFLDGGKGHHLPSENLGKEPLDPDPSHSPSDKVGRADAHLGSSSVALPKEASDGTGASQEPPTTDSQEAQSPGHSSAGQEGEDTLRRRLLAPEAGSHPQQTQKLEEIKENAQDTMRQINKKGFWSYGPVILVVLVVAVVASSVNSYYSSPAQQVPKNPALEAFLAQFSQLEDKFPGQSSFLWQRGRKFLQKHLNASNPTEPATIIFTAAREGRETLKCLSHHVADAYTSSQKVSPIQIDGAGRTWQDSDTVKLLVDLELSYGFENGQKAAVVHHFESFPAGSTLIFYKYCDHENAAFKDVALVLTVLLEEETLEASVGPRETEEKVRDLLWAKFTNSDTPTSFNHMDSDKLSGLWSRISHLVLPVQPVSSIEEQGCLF

[6] = optical density change of DRC41 E. coli – strain DRC41, OD650, 24 h, E. coli filamentation project, primary screen (AID 1093);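 also: MC1000 strain lacking acrAB efflux and sulA so SOS filamentation is blocked; test concentration not given here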; details: E. coli DRC41 growth, higher = more signal, called active from +8 up or from −8 down
[7] = probe aLefty2 binding to arrayed compounds – biochemical, biotinylated probe, 635/667 nm fluorescence, primary screen (AID 1094); details: small-molecule microarray, higher = more signal;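 also: score merges spot fluorescence near 667 nm with spot signal-to-noise ratio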
[8] = system: Noggin (protein binding on small-molecule microarray); assay: small molecules binding Noggin protein – biochemical, 635/667 nm fluorescence, primary screen (AID 1095); details: 635 nm fluorescence, higher = more signal;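 also: score merges 667 nm feature fluorescence with signal to noise over triplicate slides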
[9] = target: Neurogenic locus notch homolog protein 3 (Homo sapiens) (UniProt Q9UM47); assay: small molecules binding NOTCH3 protein – biochemical, 635/667 nm fluorescence, primary screen (AID 1096); details: small-molecule microarray, 635 nm fluorescence, higher = more signal
Sequence of Neurogenic locus notch homolog protein 3 (Homo sapiens) (Q9UM47 whole entry, looked up): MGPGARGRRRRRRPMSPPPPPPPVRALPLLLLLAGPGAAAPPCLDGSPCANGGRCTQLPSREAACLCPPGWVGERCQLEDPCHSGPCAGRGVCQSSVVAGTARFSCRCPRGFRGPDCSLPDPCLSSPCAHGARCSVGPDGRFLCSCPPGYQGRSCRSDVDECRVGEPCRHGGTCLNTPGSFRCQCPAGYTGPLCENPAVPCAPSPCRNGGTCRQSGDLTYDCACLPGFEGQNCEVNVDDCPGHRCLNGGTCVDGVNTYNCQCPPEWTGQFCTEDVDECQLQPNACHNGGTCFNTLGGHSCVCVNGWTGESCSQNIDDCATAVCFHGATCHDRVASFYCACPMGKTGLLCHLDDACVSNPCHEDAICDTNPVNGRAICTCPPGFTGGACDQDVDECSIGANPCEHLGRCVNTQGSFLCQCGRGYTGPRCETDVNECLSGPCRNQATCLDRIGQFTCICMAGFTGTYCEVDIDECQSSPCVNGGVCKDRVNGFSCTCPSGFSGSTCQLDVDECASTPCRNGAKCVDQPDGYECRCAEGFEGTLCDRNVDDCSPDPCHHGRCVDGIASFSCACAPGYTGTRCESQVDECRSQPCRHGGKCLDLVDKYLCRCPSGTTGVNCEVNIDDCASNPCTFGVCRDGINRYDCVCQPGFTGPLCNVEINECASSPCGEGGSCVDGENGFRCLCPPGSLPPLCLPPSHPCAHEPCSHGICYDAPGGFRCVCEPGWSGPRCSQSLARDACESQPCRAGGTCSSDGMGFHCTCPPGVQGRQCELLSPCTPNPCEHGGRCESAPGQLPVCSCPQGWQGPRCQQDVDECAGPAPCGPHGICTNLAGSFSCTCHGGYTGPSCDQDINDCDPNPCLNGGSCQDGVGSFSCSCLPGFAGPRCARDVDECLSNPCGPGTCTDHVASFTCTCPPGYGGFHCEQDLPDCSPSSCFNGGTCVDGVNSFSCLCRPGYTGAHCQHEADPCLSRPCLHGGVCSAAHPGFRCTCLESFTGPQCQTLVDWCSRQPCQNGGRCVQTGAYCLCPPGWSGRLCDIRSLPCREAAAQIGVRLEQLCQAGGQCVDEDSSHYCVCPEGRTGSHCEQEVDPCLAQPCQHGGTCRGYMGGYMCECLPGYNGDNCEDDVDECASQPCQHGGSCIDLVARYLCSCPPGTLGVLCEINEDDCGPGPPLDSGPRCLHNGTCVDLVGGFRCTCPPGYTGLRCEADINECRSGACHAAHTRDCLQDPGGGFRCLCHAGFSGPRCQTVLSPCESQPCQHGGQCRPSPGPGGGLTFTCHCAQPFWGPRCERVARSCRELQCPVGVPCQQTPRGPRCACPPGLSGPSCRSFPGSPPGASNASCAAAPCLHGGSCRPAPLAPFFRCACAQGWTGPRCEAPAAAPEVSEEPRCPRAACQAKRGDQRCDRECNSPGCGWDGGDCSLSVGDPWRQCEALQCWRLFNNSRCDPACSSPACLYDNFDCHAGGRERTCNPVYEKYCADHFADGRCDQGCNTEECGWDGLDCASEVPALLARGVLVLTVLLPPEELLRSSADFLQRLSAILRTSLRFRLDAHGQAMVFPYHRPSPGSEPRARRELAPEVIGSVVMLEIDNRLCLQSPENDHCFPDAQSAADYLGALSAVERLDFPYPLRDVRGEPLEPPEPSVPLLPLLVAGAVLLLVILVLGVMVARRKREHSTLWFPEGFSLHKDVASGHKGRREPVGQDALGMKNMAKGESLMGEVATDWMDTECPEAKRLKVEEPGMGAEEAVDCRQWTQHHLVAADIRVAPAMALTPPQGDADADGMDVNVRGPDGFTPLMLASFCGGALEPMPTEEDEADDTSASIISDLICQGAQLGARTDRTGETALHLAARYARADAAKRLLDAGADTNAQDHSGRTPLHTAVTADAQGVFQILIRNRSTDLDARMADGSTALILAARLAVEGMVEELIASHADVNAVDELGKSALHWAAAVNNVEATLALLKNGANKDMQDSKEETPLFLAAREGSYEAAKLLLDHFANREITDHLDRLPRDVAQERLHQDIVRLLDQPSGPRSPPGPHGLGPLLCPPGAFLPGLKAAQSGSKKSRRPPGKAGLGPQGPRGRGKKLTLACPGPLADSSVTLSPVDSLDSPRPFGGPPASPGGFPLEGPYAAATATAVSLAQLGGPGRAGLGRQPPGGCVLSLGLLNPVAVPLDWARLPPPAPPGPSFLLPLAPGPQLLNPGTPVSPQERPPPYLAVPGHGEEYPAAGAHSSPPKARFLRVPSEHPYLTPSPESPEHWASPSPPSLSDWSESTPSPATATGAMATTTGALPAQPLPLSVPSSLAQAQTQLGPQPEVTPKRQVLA

[10] = probe aEGFR binding to arrayed compounds – biochemical, biotinylated probe, 635/667 nm fluorescence, primary screen (AID 1097); details: small-molecule microarray, higher = more signal;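 also: probe is a biotinylated anti-EGFR antibody binding compounds printed on slides; score combines fluorescence near 667 nm and signal to noise of each spot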

Question: For `C=CCNC(=O)[C@@H]1[C@H]2C(=O)O[C@H](c3ccccc3)[C@H](c3ccccc3)N2[C@H](c2ccc(OCCO)cc2)[C@@]12C(=O)N(C(=O)OCCOC)c1ccc(C#CC3(O)CCCCCC3)cc12`, which composite z-score [1] is on record?
Answer: 1.56

Question: And the z-score [2]?
Answer: -1.05 (inactive)

Question: What about the z-score [3] of the same compound?
Answer: -1.64 (inactive)

Question: And the z-score [4]?
Answer: 3.24 (inactive)

Question: What about the composite z-score [5] of the same compound?
Answer: 1.6

Question: What about the z-score [6] of the same compound?
Answer: 2.89 (inactive)

Question: And the composite z-score [7]?
Answer: 0.505

Question: And the composite z-score [8]?
Answer: 0.205

Question: And the composite z-score [9]?
Answer: 0.955

Question: What about the composite z-score [10] of the same compound?
Answer: 0.108

Question: Which composite z-score [1] does the source give for `CCOC(=O)C[C@H]1[C@H](OC(=O)c2ccccc2-c2ccccc2)[C@@H](NC(=O)C2CCCCC2)c2cc(OCCCO)ccc2N1C(=O)c1ccccc1` here?
Answer: 0.884

Question: And the z-score [2]?
Answer: 1.2 (inactive)

Question: What about the z-score [3] of the same compound?
Answer: 0.543 (inactive)

Question: What about the z-score [4] of the same compound?
Answer: 1 (inactive)

Question: And the composite z-score [5]?
Answer: 0.928

Question: And the z-score [6]?
Answer: 2.19 (inactive)

Question: And the composite z-score [7]?
Answer: -0.0498

Question: And the composite z-score [8]?
Answer: 0.203

Question: And the composite z-score [9]?
Answer: 0.352

Question: What about the composite z-score [10] of the same compound?
Answer: 0.232

Question: For `CO[C@H]1COC(=O)[C@H](C)COC(=O)[C@H](Cc2ccccc2)NC(=O)CC=C[C@H]1C`, which composite z-score [1] is on record?
Answer: -0.0111

Question: What about the z-score [2] of the same compound?
Answer: 0.43 (inactive)

Question: What about the z-score [3] of the same compound?
Answer: -0.854 (inactive)

Question: And the z-score [4]?
Answer: -0.798 (inactive)

Question: And the composite z-score [5]?
Answer: -0.826

Question: And the z-score [6]?
Answer: 0.195 (inactive)

Question: And the composite z-score [7]?
Answer: 0.0128

Question: And the composite z-score [8]?
Answer: 0.952

Question: What about the composite z-score [9] of the same compound?
Answer: -0.447

Question: And the composite z-score [10]?
Answer: -0.139

Question: What does the source list for `C=C(CCCC)/C(=C/C[C@H](OC(=O)c1ccncc1)c1cccc(OCCO)c1)c1cc(C(=O)OC)ccc1OC`?
Answer: composite z-score [1]: 1.4; z-score [2]: 0.15 (inactive); z-score [3]: -0.323 (inactive); z-score [4]: 2.82 (inactive); composite z-score [5]: 1.23; z-score [6]: 1.94 (inactive); composite z-score [7]: -0.174; composite z-score [8]: 1.08; composite z-score [9]: 0.966; composite z-score [10]: -0.112

Question: Which composite z-score [1] does the source give for `COc1ccc(C(=O)Nc2ccc(CN3C(=O)[C@]4(O[C@H](CCn5cc(CCO)nn5)[C@@H]([Si](C)(C)c5ccc(OC)cc5)[C@@H]4C)c4ccccc43)cc2)cc1` here?
Answer: 1.56

Question: What about the z-score [2] of the same compound?
Answer: 1.42 (inactive)

Question: What about the z-score [3] of the same compound?
Answer: -7.78 (inactive)

Question: What about the z-score [4] of the same compound?
Answer: 1.13 (inactive)

Question: What about the composite z-score [5] of the same compound?
Answer: 0.961

Question: And the z-score [6]?
Answer: 1.07 (inactive)

Question: And the composite z-score [7]?
Answer: 0.201

Question: And the composite z-score [8]?
Answer: 1.65

Question: What about the composite z-score [9] of the same compound?
Answer: 1.08

Question: What about the composite z-score [10] of the same compound?
Answer: 0.14

Question: Which results are given for `CC(C)[C@H]1NC(=O)[C@@]23C(=O)N[C@@H](Cc4ccccc4)C2[C@H](C)[C@@]2(C)O[C@H]2C3/C=C/C/C=C\CNC(=O)[C@H](C)NC1=O` (stereo not given in full)?
Answer: composite z-score [1]: -1.24; z-score [2]: 0.782 (inactive); z-score [3]: 0.469 (inactive); z-score [4]: 0.41 (inactive); composite z-score [5]: -0.62; z-score [6]: -0.823 (inactive); composite z-score [7]: -0.287; composite z-score [8]: -0.632; composite z-score [9]: -0.517; composite z-score [10]: -0.255

Question: Which composite z-score [1] does the source give for `COCCCNC(=O)[C@@H]1c2ccccc2C(=O)N(CC23CC4CC(CC(C4)C2)C3)[C@H]1c1ccc(CO)cc1` here?
Answer: 1.49

Question: What about the z-score [2] of the same compound?
Answer: 0.4 (inactive)

Question: What about the z-score [3] of the same compound?
Answer: -1.02 (inactive)

Question: What about the z-score [4] of the same compound?
Answer: 0.182 (inactive)

Question: And the composite z-score [5]?
Answer: 1.56

Question: What about the z-score [6] of the same compound?
Answer: -0.494 (inactive)

Question: And the composite z-score [7]?
Answer: 0.242

Question: What about the composite z-score [8] of the same compound?
Answer: 0.39

Question: And the composite z-score [9]?
Answer: 0.588

Question: And the composite z-score [10]?
Answer: 0.135

Question: For `C[N+](C)(C)CCCCNC(=O)[C@@H]1C[C@@H]2C(=O)N3CCC[C@H]3C(=O)N2[C@@H]1c1cccc(OCCO)c1`, which composite z-score [1] is on record?
Answer: 0.869

Question: And the z-score [2]?
Answer: -1.09 (inactive)

Question: What about the z-score [3] of the same compound?
Answer: -1.74 (inactive)

Question: What about the z-score [4] of the same compound?
Answer: -2.42 (inactive)

Question: What about the composite z-score [5] of the same compound?
Answer: 0.381

Question: What about the z-score [6] of the same compound?
Answer: 1.54 (inactive)

Question: What about the composite z-score [7] of the same compound?
Answer: -0.123

Question: And the composite z-score [8]?
Answer: 1.64

Question: What about the composite z-score [9] of the same compound?
Answer: 0.751

Question: And the composite z-score [10]?
Answer: 0.0051

Question: For `CN1C(=O)C2C=CC(C(O)c3ccc(N(C)C)cc3)N(Nc3ccc([N+](=O)[O-])cc3[N+](=O)[O-])C2C1=O` (stereo not given), which composite z-score [1] is on record?
Answer: 1.1

Question: And the z-score [2]?
Answer: 0.0069 (inactive)

Question: And the z-score [3]?
Answer: -0.0787 (inactive)

Question: And the z-score [4]?
Answer: -0.183 (inactive)

Question: And the composite z-score [5]?
Answer: 2.77

Question: What about the z-score [6] of the same compound?
Answer: -0.465 (inactive)

Question: And the composite z-score [7]?
Answer: 0.452

Question: What about the composite z-score [8] of the same compound?
Answer: 0.0496

Question: What about the composite z-score [9] of the same compound?
Answer: 1.1

Question: What about the composite z-score [10] of the same compound?
Answer: 0.335

Question: Which composite z-score [1] does the source give for `O=C(NCC(O)CO)[C@]1(Cc2ccccc2)N=C(c2ccc(OCCCO)cc2)O[C@@H]1c1ccccc1` (stereo not given in full) here?
Answer: 1.26

Question: What about the z-score [2] of the same compound?
Answer: -1 (inactive)

Question: What about the z-score [3] of the same compound?
Answer: -1.56 (inactive)

Question: And the z-score [4]?
Answer: -1.81 (inactive)

Question: What about the composite z-score [5] of the same compound?
Answer: 3.43

Question: What about the z-score [6] of the same compound?
Answer: 0.897 (inactive)

Question: What about the composite z-score [7] of the same compound?
Answer: 0.595

Question: And the composite z-score [8]?
Answer: -0.574

Question: What about the composite z-score [9] of the same compound?
Answer: -0.0954

Question: What about the composite z-score [10] of the same compound?
Answer: 0.107

Question: For `CO[C@@H]1COC(=O)[C@H](C)NC(=O)CC=C[C@@H](C)[C@H](OC)COC(=O)[C@H](C)NC(=O)CC=C[C@H]1C`, which composite z-score [1] is on record?
Answer: 0.0529

Question: What about the z-score [2] of the same compound?
Answer: 0.611 (inactive)

Question: And the z-score [3]?
Answer: -0.76 (inactive)

Question: And the z-score [4]?
Answer: 0.0943 (inactive)

Question: What about the composite z-score [5] of the same compound?
Answer: -0.391

Question: What about the z-score [6] of the same compound?
Answer: 0.485 (inactive)

Question: What about the composite z-score [7] of the same compound?
Answer: -0.137

Question: What about the composite z-score [8] of the same compound?
Answer: 0.705

Question: And the composite z-score [9]?
Answer: 0.546

Question: And the composite z-score [10]?
Answer: -0.121

Question: Which composite z-score [1] does the source give for `O=C1OCCC/C=C\[C@H]2OC34C=CCN(CCN5CCOCC5)C(=O)[C@H]3N(CCCCCO)C(=O)[C@@H]4C12` (stereo not given in full) here?
Answer: -0.706

Question: And the z-score [2]?
Answer: -0.114 (inactive)

Question: What about the z-score [3] of the same compound?
Answer: -0.359 (inactive)

Question: And the z-score [4]?
Answer: -0.824 (inactive)

Question: What about the composite z-score [5] of the same compound?
Answer: -0.701

Question: And the z-score [6]?
Answer: -0.763 (inactive)

Question: What about the composite z-score [7] of the same compound?
Answer: -0.221

Question: And the composite z-score [8]?
Answer: -0.987

Question: And the composite z-score [9]?
Answer: 0.0233

Question: What about the composite z-score [10] of the same compound?
Answer: -0.281

Question: Which results are given for `CCC#CCN(Cc1ccccc1Br)[C@H](/C=C/c1ccccc1)[C@@H](O)Cc1ccccc1`?
Answer: composite z-score [1]: -0.394; z-score [2]: 0.629 (inactive); z-score [3]: 0.266 (inactive); z-score [4]: 1.12 (inactive); composite z-score [5]: 1.22; z-score [6]: 0.567 (inactive); composite z-score [7]: 0.136; composite z-score [8]: -1.78; composite z-score [9]: -1.11; composite z-score [10]: -0.458

Question: With `CO[C@H]1COC(=O)CC=C[C@H](C)COC(=O)[C@@H](OCc2ccccc2)C=C[C@@H]1C` as the compound, how does the composite z-score [1] read?
Answer: 1.52

Question: What about the z-score [2] of the same compound?
Answer: 0.0706 (inactive)

Question: What about the z-score [3] of the same compound?
Answer: -1.39 (inactive)

Question: And the z-score [4]?
Answer: -0.993 (inactive)

Question: And the composite z-score [5]?
Answer: 0.059

Question: And the z-score [6]?
Answer: 0.0129 (inactive)

Question: What about the composite z-score [7] of the same compound?
Answer: -0.368

Question: And the composite z-score [8]?
Answer: 2.03

Question: What about the composite z-score [9] of the same compound?
Answer: -0.532

Question: And the composite z-score [10]?
Answer: -0.322
